From ChEMBL document CHEMBL4513154, “CO-ADD screening of Jain University (India) compounds” come the findings set out here.

Each structure is given as a SMILES string. The campaign covered roughly 23,000 compounds. About 30 (0.1%) showed an effect of 50% or more. The entries come from a sample that favours strong results as a whole. Measured potencies and affinities stand elsewhere.

This assay has as its system Pseudomonas aeruginosa. The conditions noted are these: Concentration 32 ug.mL-1; ASSAY_TEST Inhibition of Bacterial Growth; detection method Absorption (OD600); MEDIA CAMHB; plate type 384well; NBS; CORNING #3640; time 18 hr.
What is called Inhibition is the percentage by which the read-out fell short of the control. Higher therefore signals a strong effect. As to `N=C(Nc1ccccc1Cl)c1cscn1`, the Inhibition is 77.11%.

For `CCc1ccc(Nc2nc(N)c(-c3nc4ccccc4c(=O)n3-c3ccccc3)s2)cc1`, the Inhibition came to 12.66%.

Turning to `N=C(Nc1ccccc1)c1cscn1`, the Inhibition amounted to 1.73%.
